A selection: hits, their analogues and other compounds. The true share with any hit is near 1.2%.
NPR2 activator – GC-B (human) receptor activation. P20594. HEK293-GC-B cells, CNP EC30, cGMP TR-FRET; 0% at EC30 CNP, 100% saturating CNP. activation, % at 10 µM. 370,000 compounds, 0.11% hits;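 active means activation at 10 µM reaching about 35% in either raw or pattern-adjusted values, limit read from the data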
Neddylation inh – inhibitors of human cullin neddylation; P61081+Q13564; TR-FRET cullin neddylation, biochemical; inhibition, % at 25 µM; 360,000 compounds, 0.58% hits; AID 651699; in the data active means inhibition above about 36%
NOD2-RIPK2 inh – NOD2-RIPK2 protein interaction inhibition; O43353; CHO BLA complementation NOD2-RIPK2, CCF4 ratio; inhibition, % at 4.98 µM; 360,000 compounds, 0.38% hits; AID 624267; in the data active means inhibition above about 21%;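 further: 0% = vehicle only and 100% = reference blocker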
TLR4-MyD88 BLA – TLR4-MyD88 interaction inhibition in cells; O00206+Q99836; HeLa CL3-4 TLR4/MyD88 BLA complementation, FRET ratio; inhibition, % at 8.4 µM; 200,000 compounds, 0.18% hits; AID 861; in the data active means inhibition above about 25%;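 further: 0% = vehicle and 100% = reference inhibitor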
TLR9-MyD88 block – blocks human TLR9 binding to MyD88 | CHO BLA complementation TLR9-MyD88, CCF4 FRET ratio | Q9NR96+Q99836 | AID 504734 | 340,000 compounds, 0.21% hits | inhibition, % at 4.98 µM;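 active means inhibition above the mean over all tested compounds plus 3 SD, cut at about 21% in these data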;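 further: 0% = DMSO only wells and 100% = clavulanate BLA inhibitor control wells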
NPR1 activator – GC-A (human) enzyme activation. P16066. HEK293 GC-A cells, cGMP TR-FRET, EC30 ANP; 0% at EC30 ANP, 100% saturating ANP. activation, % at 10 µM. 370,000 compounds, 0.14% hits. AID 1671463; in the data active means activation above about 40%
Target sequence (P16066 whole entry, looked up): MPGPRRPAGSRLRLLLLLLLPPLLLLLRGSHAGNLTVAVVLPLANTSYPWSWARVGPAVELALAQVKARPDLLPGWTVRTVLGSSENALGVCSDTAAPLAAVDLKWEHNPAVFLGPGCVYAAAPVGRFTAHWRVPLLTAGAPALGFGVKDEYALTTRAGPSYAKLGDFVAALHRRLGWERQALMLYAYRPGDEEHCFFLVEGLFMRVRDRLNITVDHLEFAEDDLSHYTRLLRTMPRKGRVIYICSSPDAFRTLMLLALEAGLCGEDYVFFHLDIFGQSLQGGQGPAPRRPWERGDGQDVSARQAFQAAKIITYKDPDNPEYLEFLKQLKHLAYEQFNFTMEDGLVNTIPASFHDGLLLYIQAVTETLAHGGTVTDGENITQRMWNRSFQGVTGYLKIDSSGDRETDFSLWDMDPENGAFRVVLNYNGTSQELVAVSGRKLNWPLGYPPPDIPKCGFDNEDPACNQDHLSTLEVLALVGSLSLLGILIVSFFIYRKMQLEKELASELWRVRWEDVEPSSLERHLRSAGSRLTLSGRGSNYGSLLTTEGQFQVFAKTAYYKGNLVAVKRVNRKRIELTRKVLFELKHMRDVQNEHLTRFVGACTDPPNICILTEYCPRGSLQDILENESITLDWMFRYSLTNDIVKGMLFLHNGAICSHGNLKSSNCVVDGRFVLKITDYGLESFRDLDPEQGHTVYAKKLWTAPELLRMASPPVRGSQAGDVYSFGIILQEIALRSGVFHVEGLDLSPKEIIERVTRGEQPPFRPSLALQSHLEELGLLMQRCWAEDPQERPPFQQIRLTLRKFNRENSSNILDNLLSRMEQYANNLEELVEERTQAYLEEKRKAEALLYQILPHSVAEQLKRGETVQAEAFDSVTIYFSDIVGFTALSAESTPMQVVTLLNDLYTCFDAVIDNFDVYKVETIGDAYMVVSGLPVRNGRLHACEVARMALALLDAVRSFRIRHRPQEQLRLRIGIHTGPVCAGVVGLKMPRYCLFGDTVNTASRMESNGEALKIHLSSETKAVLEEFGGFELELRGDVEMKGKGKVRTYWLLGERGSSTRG
NOD2 RIPK2 conf – NOD2-RIPK2 interaction inhibition confirmed; shares compounds with NOD2-RIPK2 inh; CHO cells, NOD2-RIPK2 BLA complementation, CCF4 FRET; inhibition, % at 4.98 µM; 1,200 compounds, 70% hits; AID 624370;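 active means mean inhibition across replicates above a set limit taken from the earlier primary screen, cut at about 21% in these data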;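 further: 0% = DMSO-only wells and the high end = clavulanate BLA-blocked wells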
NOD2 BLA counter – counter-screen for NOD2-RIPK2 interaction inhibitors: BLA reporter; shares compounds with NOD2-RIPK2 inh; CHO BLA reporter, CCF4 FRET ratio, counterscreen; inhibition, % at 4.98 µM; 1,200 compounds, 57% hits; AID 624371;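 active means mean inhibition above the low-control mean inhibition plus three low-control SD, cut at about 11% in these data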;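 further: 0% = DMSO only wells and 100% = clavulanate high control wells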
* hit, by the source's call; i = inactive; . = no result shown.

SMILES	NPR2 activator	Neddylation inh	NOD2-RIPK2 inh	TLR4-MyD88 BLA	TLR9-MyD88 block	NPR1 activator	NOD2 RIPK2 conf	NOD2 BLA counter
O=C1C(=NO)C(c2ccccc2)Oc2ccccc21 (configuration not stated)	4	-10	28*	.	12	1	20	27*
Cc1ccc2[nH]c3c(=O)n(CC(=O)N4CC(C)CC(C)C4)ncc3c2c1 (configuration not stated)	3	19	5	.	-6	3	.	.
CCn1c(NCc2cc(Cl)ccc2O)nc2ccccc21	-3	3	46*	.	-5	-6	-1	-1
COCCN(C(=O)COC(=O)/C=C/c1ccc(OC)c(OC)c1)c1c(N)n(Cc2ccccc2)c(=O)[nH]c1=O	-1	25	-7	.	0	-1	.	.
CCOc1ccc(CNC(=O)CCc2cn(C)c3ccccc23)cc1OC	8	4	37*	1	9	2	-2	-1
O=C(NCc1cccnc1)/C(=C/c1ccc(-c2cccc(Cl)c2)o1)S(=O)(=O)c1ccccc1	5	-2	-26	16	4	1	.	.
CCCCS(=O)(=O)N1CCCc2nc(-c3ccc(OC)cc3)ccc21	6	.	.	.	.	1	.	.
CCN(CC)S(=O)(=O)c1ccc(N/N=C/c2ccc(O)cc2)nc1	-3	11	40*	-6	-8	-3	2	3
CCCCN(C(=O)Cc1ccc(S(=O)(=O)N2CCOCC2)s1)c1c(N)n(CCCC)c(=O)[nH]c1=O	0	3	0	.	6	2	.	.
COc1ccc(Cl)cc1NC(=O)Cc1c(F)cccc1Cl	-4	-15	22*	-25	3	-9	3	1
Cc1cc(NC(=O)CSc2nnc(-c3ccccc3Cl)o2)no1	3	-11	47*	.	3	6	-3	-1
Nc1nc2c(ncn2[C@@H]2O[C@H](C(=O)NCCCc3ccccc3)[C@@H](O)[C@H]2O)c(=O)[nH]1	14	.	.	.	.	13	.	.
COc1ccc(C(=O)NNC(=O)c2cc3ccccc3cc2O)cc1	-1	34	31*	.	10	1	5	8
COC(=O)[C@]12C[C@H](CC(=O)N3CCC(c4ccccc4)CC3)C(=O)N(CCC3=CCCCC3)C1=C[C@H](C(C)C)O[C@@H]2C1CC1	-2	.	.	.	.	-4	.	.
CCOC(=O)C1=C(N)n2c(s/c(=C\c3cccs3)c2=O)=C(C(=O)OCC)C1c1cccs1 (configuration not stated)	-2	16	27*	-3	1	-4	11	4
COc1ccc2oc(=O)c(-c3nc(C)cs3)cc2c1	6	5	8	-7	3	0	.	.
CCOC(=O)CC[C@@H]1CC[C@]2(CCCN(C(=O)C3CCCCC3)C2)O1	-3	.	.	.	.	0	.	.
CCOc1ccc(C(=O)C(CN2CCOCC2)c2ccccc2)cc1 (configuration not stated)	-1	0	6	0	-6	-5	.	.
COc1ccc(C)c2sc(N(CCCN(C)C)C(=O)c3ccc(S(=O)(=O)N4CCc5ccccc5C4)cc3)nc12	-2	20	24*	.	11	-8	44*	16*
Cc1ccc(-c2noc(N=O)c2NO)cc1	2	-23	22*	.	.	-1	24*	21*
N=c1c2c(-c3ccccc3)c(-c3ccccc3)n(CCc3ccccc3)c2ncn1C1CCC(O)CC1 (configuration not stated)	-25	.	.	.	.	-30	.	.
CC(C)OC(=O)c1cc2ccccc2[nH]1	1	38	-10	0	-10	2	.	.
Cc1ccccc1N1CCN(C(=S)c2ccccc2)CC1	-1	-3	24*	-30	3	1	-3	-2
NC(=O)c1ccc2c(=O)c(O)c(-c3cc(Cl)c(N)c(Cl)c3)[nH]c2c1	13	.	38*	.	14	19	30*	29*
COc1ccc(CCNS(=O)(=O)c2ccc([N+](=O)[O-])cc2)cc1OC	2	-31	2	.	-5	2	.	.
SMILES	NPR2 activator	Neddylation inh	NOD2-RIPK2 inh	TLR4-MyD88 BLA	TLR9-MyD88 block	NPR1 activator	NOD2 RIPK2 conf	NOD2 BLA counter
CC(C)(C)c1nc2c(C#N)c(-c3ccc(Cl)cc3)ccn2n1	18	-20	24*	1	2	7	2	-2
Cc1ccccc1NC(=O)c1sc2nc3c(c(-c4ccco4)c2c1N)CCCC3	-1	i	39*	17	11	12	51*	56*
COc1ccc(C(C(=O)NC(C)(C)C)n2c(=O)c(-c3cc4ccccc4[nH]3)nc3ccccc32)cc1 (configuration not stated)	-2	.	41*	.	.	0	40*	64*
CCOC(=O)N1CCN(C(=O)C2CCN(C(=O)c3ccccc3C)CC2)CC1	18	-34	22*	.	14	41*	71*	18*
CN(C)NC(=S)Nc1ccc2nc(-c3ccccn3)c(-c3ccccn3)nc2c1	-5	26	10	13	-1	-1	.	.
Cc1nc2c(C#N)c(-c3ccc(Cl)cc3)ccn2n1	-5	-25	-1	10	-4	3	.	.
Cc1ccccc1NC(=S)NCc1ccc2c(c1)OCO2	6	1	39*	10	8	3	-2	-3
CC(C)C(=O)N[C@H]1[C@H](O)CCC[C@]12C(=O)N(Cc1ccccc1)c1ccccc12	-8	.	.	.	.	-2	.	.
CCn1c2ccccc2c2cc(NC(C)=O)ccc21	1	11	-11	-1	4	-6	.	.
CCS(=O)(=O)N1Cc2ccccc2CC1C(=O)Nc1ccc(F)c(F)c1 (configuration not stated)	-8	4	-5	.	-5	6	.	.
Cc1cc(N/N=C/c2ccccc2O)nc(N2CCOCC2)n1	-4	14	3	.	1	10	.	.
COc1ccc(Oc2c(Br)cnn(Cc3cccc4ccccc34)c2=O)cc1	-16	.	.	.	.	-24	.	.
COc1ccc(-c2cnc(N)nc2-c2ccc(OCc3ccccc3)cc2O)cc1	-4	9	4	.	9	3	.	.
O=C(NC1CCCCC1)C(c1cccc2ccccc12)n1c(=O)c(-c2cc3ccccc3[nH]2)nc2ccccc21 (configuration not stated)	-2	.	38*	.	.	2	34*	62*
COc1ccc(NC(=O)c2cc(OC)c(OC)c(OC)c2Br)cc1OC	-1	10	-3	0	1	-2	.	.
Clc1ccc(Cn2c(/C=C/c3ccco3)nc3ccccc32)cc1	0	.	1	-6	-5	20	.	.
CN1CCN(c2ccc(NC(=O)c3ccc([N+](=O)[O-])o3)cc2Cl)CC1	1	-30	23*	.	9	-1	20	17*
